# Data taken from article PMC4336329 (PLoS ONE, 2015).
# The whole screen tested about 310,000 compounds, of which about 14,000 (4.5%) showed an effect of 50% or more. The effect is printed as a negative number. For the sample, strong results were picked, then their nearest neighbours and some compounds at random.
# Molecular target: human ether-à-go-go-related gene (hERG) potassium channel (human, UniProt Q12809)
# Assay: primary screen, population patch clamp on CHO cells stably expressing hERG; higher = less effect of the substance
# 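Further: peak tail current of the secondary pulse compared with the same well before compound.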
# Chain of human ether-à-go-go-related gene (hERG) potassium channel (Q12809 whole entry, looked up): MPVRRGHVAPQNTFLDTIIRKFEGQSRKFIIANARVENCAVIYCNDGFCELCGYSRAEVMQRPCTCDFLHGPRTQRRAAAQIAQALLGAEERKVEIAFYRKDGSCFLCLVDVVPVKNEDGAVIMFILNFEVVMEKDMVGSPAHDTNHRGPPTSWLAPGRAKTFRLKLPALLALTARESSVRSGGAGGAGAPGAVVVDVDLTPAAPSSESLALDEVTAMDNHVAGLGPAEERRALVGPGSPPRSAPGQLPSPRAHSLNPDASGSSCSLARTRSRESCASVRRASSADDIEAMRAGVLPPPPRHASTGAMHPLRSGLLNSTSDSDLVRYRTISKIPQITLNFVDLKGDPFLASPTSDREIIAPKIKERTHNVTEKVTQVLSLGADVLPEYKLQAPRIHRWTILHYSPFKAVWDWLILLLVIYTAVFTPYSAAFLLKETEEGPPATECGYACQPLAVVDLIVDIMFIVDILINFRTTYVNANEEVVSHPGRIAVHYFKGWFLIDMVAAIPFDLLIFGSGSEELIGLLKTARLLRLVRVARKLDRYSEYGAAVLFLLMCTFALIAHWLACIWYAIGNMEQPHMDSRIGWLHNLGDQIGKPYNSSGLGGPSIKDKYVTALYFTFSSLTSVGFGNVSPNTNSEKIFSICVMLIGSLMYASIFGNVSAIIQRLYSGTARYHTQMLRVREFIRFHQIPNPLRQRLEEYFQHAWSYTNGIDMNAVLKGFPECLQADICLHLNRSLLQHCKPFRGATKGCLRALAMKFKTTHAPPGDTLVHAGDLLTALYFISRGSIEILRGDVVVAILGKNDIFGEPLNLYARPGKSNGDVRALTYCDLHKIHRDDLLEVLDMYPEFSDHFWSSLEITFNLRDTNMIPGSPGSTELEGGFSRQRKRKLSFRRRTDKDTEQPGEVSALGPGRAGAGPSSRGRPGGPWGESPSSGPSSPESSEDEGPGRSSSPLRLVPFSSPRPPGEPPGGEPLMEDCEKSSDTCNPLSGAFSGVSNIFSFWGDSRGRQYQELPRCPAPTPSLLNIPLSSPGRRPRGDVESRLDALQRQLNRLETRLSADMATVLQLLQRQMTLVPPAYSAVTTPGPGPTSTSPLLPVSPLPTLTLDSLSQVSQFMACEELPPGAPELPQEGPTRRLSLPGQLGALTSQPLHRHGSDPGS
row,SMILES,"hERG current change (%, negative = inhibition) at 10uM"
1,Clc1ccc(N2CCN(c3ncnc4c3oc3ccccc34)CC2)cc1,4.58%
2,C=CCN=C1CC(C)(C)CC(=O)/C1=C(\O)c1ccccc1,-6.18%
3,O=C(N/N=C/c1ccc(Br)o1)/C(=C/c1ccc([N+](=O)[O-])cc1)NC(=O)c1ccccc1,-60.1%
4,COC(=O)Cn1c(=NC(=O)c2nc3ccccc3s2)sc2cc(S(C)(=O)=O)ccc21,-65.2%
5,O=C(Nc1cc(-c2nc3ccccc3s2)ccc1Cl)c1ccc2c(c1)OCO2,7.51%
6,COC(=O)c1cccc(N(C(=O)CNC(=O)c2ccco2)C(C(=O)NC2CCCC2)c2ccco2)c1 (stereo not shown),6.89%
7,O[C@@H]1C2CCCC1[C@]1(O)CCCCC1C2 (stereo partly shown),8.35%
8,Cc1nc2nc(-c3ccccc3)cc(=O)n2[nH]1,11.8%
9,Cc1cccc(C(=O)NNC(=O)CCC(=O)Nc2cccc(Cl)c2C)c1,9.03%
10,O=C(Nc1ccccc1C(=O)Nc1ccccc1)c1cccs1,-0.413%
11,Cn1c(=O)c2c(nc(SCCN3CCOCC3)n2Cc2ccccc2)n(C)c1=O,-32.5%
12,CC(=O)Nc1ccccc1-c1nc2cc(C#N)c(C#N)cc2[nH]c1=O,-4.17%
13,Nc1nc(NC(=O)c2cccnc2)nn1-c1ccccc1,18.8%
14,Cc1ccc(SCc2nc3ncccn3c2Br)cc1,-68%
15,Cc1noc(C)c1S(=O)(=O)N1CCN(c2ccc(Cl)cc2)CC1,-6.26%
16,CC1CCCCC1NC(=O)CCNS(=O)(=O)c1ccc2c(c1)CCC(=O)N2 (stereo not shown),6.25%
17,COc1cccc(-c2cc(C(=O)NC3CC3)c3ccccc3n2)c1,-51.2%
18,COc1cc2c(cc1OC)CN(c1ccc([N+](=O)[O-])cc1Cl)CC2,-41%
19,CC1CCC(C(C)C)C(OC(=O)COC(=O)c2ccc(N)cc2)C1 (stereo not shown),6.47%
20,CCC(C)N1C(=O)C2C(C(=O)Nc3cccc(OC)c3)C3C=CC2(O3)C1C(=O)NC1CCCCC1C (stereo not shown),-6.83%
21,N#CC1(NC(=O)COC(=O)c2cc(=O)[nH]c3ccccc23)CCCCC1,14%
22,O=C(CSc1ccc(-c2nc3ccccc3[nH]2)cn1)N1CCN(C(=O)c2ccco2)CC1,-68.4%
23,O=C(COC(=O)c1cc(Cl)ccc1[N+](=O)[O-])NCc1ccc(Cl)cc1Cl,-11.8%

row,SMILES,"hERG current change (%, negative = inhibition) at 10uM"
1,O=C(O)c1ccc(COCC(F)(F)C(F)F)o1,16%
2,CCOc1ncccc1C(=O)Nc1ccc(F)c(Cl)c1,24.1%
3,Cc1cccc(CC2CC(=O)N(CCc3ccc4c(c3)OCO4)C2=O)c1 (stereo not shown),34.2%
4,CCOC(=O)C1(CCCc2ccccc2)CCN(C(=O)CSC)CC1,-24.1%
5,COc1cc(/C=N/NC(=O)CCOc2ccccc2C)cc(Br)c1O,-16.4%
6,COc1ccc(NC(=O)Cn2c(=O)oc3cc(S(=O)(=O)N4CCCC4)ccc32)cc1,5.26%
7,COc1ccc(N(C(=O)c2cnsn2)C(C(=O)NC2CCCCC2)c2ccncc2)cc1 (stereo not shown),-26.7%
8,O=Cc1ccc2noc(-c3ccc(Cl)cc3)c2c1,-1.22%
9,CC(=O)NCCc1nc2cc(NC(=O)c3ccccc3)ccc2n1C,-25.6%
10,COC(=O)C1=C(c2ccc(F)cc2OCc2ccccc2)C[C@@H]2CC[C@H]1N2C(=O)NCCCc1ccccc1,4.96%
11,O=C(NCC1CCCO1)C(c1ccc(F)cc1)N(Cc1ccc(F)cc1)C(=O)Cn1nnc(-c2cccs2)n1 (stereo not shown),-10.9%
12,CCOc1ccc(CCNC(=O)CCC(=O)N2CCSc3ccccc32)cc1OCC,-2.52%
13,CCC(C)c1ccccc1NC(=O)C(C)NCCN(C)C.O=C(O)C(=O)O (stereo not shown),10.3%
14,COc1ccc2c(C(=O)c3ccc(C)cc3)n(CCCC(N)=O)[n+]([O-])c2c1,-44.2%
15,Cn1c(SCC(=O)c2ccccc2)nnc1-c1ccncc1,-0.277%
16,CCCCn1c(SCC(=O)Nc2cc(NC(=O)c3ccco3)ccc2C)nc2ccccc2c1=O,-8.62%
17,COCCNC(=O)c1cc2sccc2n1C,1.67%
18,CCOc1ccc(N(CC(=O)N2CCN(Cc3ccccc3)CC2)S(C)(=O)=O)cc1,-12.2%
19,N#C/C(=N\Nc1ccc([N+](=O)[O-])cc1)C(=N)N1CCOCC1,-54.2%
20,CCOc1ccc(N(C)S(=O)(=O)c2ccc(-c3ccc(=O)[nH]n3)s2)cc1,-15.6%
21,COc1cc2c(cc1OC)-c1c(OC)c(OC)cc3ccnc(c13)C2=O,-30.7%
22,CCC(=O)NCCc1nc2cc(NC(=O)Nc3ccccc3)ccc2n1C,18.8%
23,COc1ccc(CN2CCCC(CO)(Cc3cccc(Cl)c3)C2)cc1OC (stereo not shown),-63.2%

row,SMILES,"hERG current change (%, negative = inhibition) at 10uM"
1,CN(C)/N=C/c1ccc(OS(=O)(=O)c2ccccc2)cc1,8.55%
2,O=C(NC(=S)NCCc1ccccc1)c1ccco1,10.2%
3,CCOC(=O)C1CCN(c2c(NCc3ccc(C(=O)NCCOC)cc3)c(=O)c2=O)CC1,-7.38%
4,Cc1ccc(S(=O)(=O)NC(C(=O)Oc2cc3oc(=O)cc(C)c3cc2Cl)C(C)C)cc1 (stereo not shown),-34.3%
5,COc1ccc2c(CC(=O)OCC(=O)Nc3ccc(C)cc3)coc2c1,-1.56%
6,COc1ccccc1/C=C/CN1CCCC(CCC(=O)NCc2ccccc2F)C1 (stereo not shown),-65.7%
7,Cn1c(=O)[nH]c(=O)c2c1nc(Br)n2CCCCSc1nc2ccccc2o1,-55.6%
8,NC(=O)C1CCN(CCC(=O)Nc2ccc(F)c(F)c2)CC1,11.1%
9,Cc1ccc(Nc2nc(-c3ccc(O)cc3O)cs2)nc1,11.1%
10,O=C(NCCS(=O)(=O)N1CCN(c2ccccc2)CC1)c1ccc(Br)o1,-5.85%
11,CN1CCN(c2ccccc2NC(=O)c2ccccc2F)CC1,-70.8%
12,O=[N+]([O-])c1ccc(NCCNS(=O)(=O)c2ccccc2)cc1,-38.9%
13,CCC(=O)c1c[nH]c(C(=O)NCCc2ccccn2)c1,3.31%
14,CCOC(=O)c1ccc(NC(=S)NNC(=O)C2(C)CC2(Cl)Cl)cc1 (stereo not shown),28.4%
15,Cc1ccc(C2=NCCn3c2c2ccc([N+](=O)[O-])cc2[n+]3[O-])cc1,-7.51%
16,CCOc1ccc(NC(=S)N(CCN2CCOCC2)Cc2cc3cc4c(cc3[nH]c2=O)OCO4)cc1,-34.6%
17,Cc1cc(-c2onc(C)c2C(=O)Oc2ccc(Cl)cc2)no1,-2.56%
18,COc1ccccc1N1CCN(CCCCNC(=O)c2ccc3ccccc3c2)CC1.Cl,-79.6%
19,CC(=O)N(CN1C(=O)c2ccccc2C1=O)c1cccc(C)c1,4.43%
20,C/C=C(\C)C(=O)OC1C(C)=C2C(C1OC(=O)CCCCC)C(C)(OC(C)=O)CC(OC(=O)CCC)C1(O)C2OC(=O)C1(C)O (stereo not shown),-6.49%
21,Cc1cc(C)c(CN2CCC(CO)(CCOc3ccccc3)CC2)cc1C,-65.2%
22,CCOc1ccc(C(=O)N2CCCC2)cc1OC,-14.7%
23,COc1ccc(Cn2c(=O)[nH]c3cc(C(=O)N4CCN(c5ccc(OC)cc5)CC4)ccc3c2=O)cc1,10.1%

row,SMILES,"hERG current change (%, negative = inhibition) at 10uM"
1,CCCN1CCN(C(=O)c2ccc(Sc3ccc(C)cc3)c(NC(C)=O)c2)CC1,-50.6%
2,CCCCCCCCN[C@H](C)[C@@H](O)c1ccc(SC(C)C)cc1,-67.4%
3,CC(C)(C)n1nc2c(c1NC(=O)c1ccccc1F)CS(=O)C2 (stereo not shown),15.6%
4,Cc1ccc(C(=O)N/C(=C\c2cccs2)C(=O)NCc2cccnc2)cc1,-58%
5,O=C(Nc1ccc(Cl)cc1Cl)c1csc(-c2cccnc2)n1,-1.42%
6,CCCCC(=O)N/N=C/c1ccc(-c2ccc([N+](=O)[O-])cc2)o1,-21.9%
7,O=C(CN1CCN(c2ccccn2)CC1)NCCc1ccccc1,-9.55%
8,CCOC(=O)c1ccc(NC(=S)N(CCN2CCCCCC2)Cc2ccco2)cc1,-78.3%
9,O=c1cc2c(nn1Cc1ccc(F)cc1)-c1ccccc1CC2,-61.3%
10,COc1ccc(NC(=O)CCCc2ccc(OC)c(C)c2)cc1,3.93%
11,COc1ccc(C(=O)CCN2CCN(c3ccc(OC)cc3)CC2)cc1,-73.1%
12,Cc1ccccc1OCC(O)CN1CCN(CCN2C(=O)c3cccc4cccc(c34)C2=O)CC1 (stereo not shown),-74.2%
13,CCN1CCN(c2ccc(S(=O)(=O)N3CCCCC3)cc2NC(=O)/C=C/c2ccc([N+](=O)[O-])cc2)CC1,-70.8%
14,Cc1ccsc1C(=O)NNC(=O)c1csc(N2CCOCC2)n1,12.7%
15,c1cnc(N2CCN(Cc3c[nH]c4ccccc34)CC2)nc1,-36%
16,Cc1ccc(Cl)cc1N1CCN(C(=O)CCCn2c(=O)c3cccn3c3cccnc32)CC1,-15.1%
17,C=CCNCC(O)COc1ccc(C(C)=O)cc1OC.O=C(O)C(=O)O (stereo not shown),-6.16%
18,COc1ccc2c(c1)c(CC(=O)Nc1cccc(S(N)(=O)=O)c1)c(C)n2C(=O)c1ccc(Cl)cc1,1.02%
19,O=C(O)c1ccccc1OCCOc1ccccc1,3.63%
20,O=C(CN(C(=O)CCC(=O)Nc1ccccn1)c1ccc2c(c1)OCO2)NCc1ccc(F)cc1,9.42%
21,CCCCN(C)C(=S)Nc1ccc2nc3n(c(=O)c2c1)CCCCC3,-81.2%
22,CC1(C)C(=O)OC(c2ccc([N+](=O)[O-])cc2)C(C)(C)C1=O (stereo not shown),18.4%
